Measured values reported in the supplement of paper PMC10981050.
Where “and” joins values, the source holds several entries; their conditions need not be identical. Equal entries are not always repeated. Structures can show the parent of a compound that is named as a salt.

Columns and labels:
Assay in all cases: cell viability relative to vehicle control; higher = less cytotoxic
Conditions in all cases: 10 µM
[1] = tested on: K562
Outline: (§1)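 Mutant clones made by CRISPR editing and their isogenic wild-type counterparts, from four leukaemia lines, were exposed to a single 10 µM dose of each library compound for 48 h. The supernatant was then removed and CellTiter-Glo luminescence was read. Viability was reported as percent of the on-plate vehicle control.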

[2] = tested on: MARIMO
Outline: as §1

[3] = tested on: MOLM14
Outline: as §1

[4] = tested on: OCI-AML2
Outline: as §1

SMILES	cell viability ([1]; SRSF2 genotype: SRSF2 P95H/wt)	cell viability ([1]; SRSF2 genotype: SRSF2 wt/wt)	cell viability ([2]; SRSF2 genotype: SRSF2 P95H/wt)	cell viability ([2]; SRSF2 genotype: SRSF2 wt/wt)	cell viability ([3]; SRSF2 genotype: SRSF2 P95H/wt)	cell viability ([3]; SRSF2 genotype: SRSF2 wt/wt)	cell viability ([4]; SRSF2 genotype: P95H/wt)	cell viability ([4]; SRSF2 genotype: wt/wt)
O=C(O)c1cn(C2CC2)c2cc(Cl)c(F)cc2c1=O [Fluoroquinolonic Acid]	108% and 104%	108%	97.5%	101%	104%	110%	104%	110%
CO[C@H]1CC[C@H](N2C(=O)CNc3ncc(-c4ccc(C(C)(C)O)nc4)nc32)CC1	27.9% and 28%	29.7%	36.3%	32.3%	28.1%	24.1%	26%	29.6%
O=C(O)CCc1ccc(O)cc1 [Phloretic acid]	99.4% and 99.9%	94.6%	93.9%	104%	109%	103%	99.2%	105%
O=C(O)CC[C@H]1CC[C@@](c2cc(F)ccc2F)(S(=O)(=O)c2ccc(Cl)cc2)CC1	102% and 101%	97.9%	91.6%	92.1%	98.3%	99.2%	102%	97%
COC(=O)Nc1ccc(-c2nc(N3CCOCC3)c3cnn(C4CCN(C(=O)OC)CC4)c3n2)cc1	43.8% and 55.5%	48.8%	53.5%	52%	40.9%	34.3%	33.9%	32.9%
Cc1nn(C)c2nc(NNC(=O)Nc3cc(Cl)nc(Cl)c3)cc(C(C)C)c12	70.7% and 79.6%	70%	82.1%	61.8%	83%	83.8%	50.5%	55.4%
OC(CC1c2ccccc2-c2cncn21)C1CCCCC1 (configuration not stated)	85.4% and 94.1%	97.5%	80%	93.1%	90.6%	93.5%	89.8%	99.7%
O=c1[nH]c(=O)n([C@H]2C[C@H](O)[C@@H](CO)O2)cc1F [Floxuridine]	54.2% and 46.3%	30.1%	86.5%	96.5%	48%	14.9%	30.9%	48.8%
Nc1c2c(nc3ccccc13)CCCC2 [tacrine hydrochlorid]	101% and 110%	112%	100%	113%	103%	105%	122%	94.5%
C[C@@H]1O[C@@H](OC[C@H]2O[C@@H](Oc3cc(O)c4c(c3)O[C@H](c3ccc(O)c(O)c3)CC4=O)[C@H](O)[C@@H](O)[C@@H]2O)[C@H](O)[C@H](O)[C@H]1O [Eriocitrin]	110% and 103%	108%	105%	100%	117%	110%	98.4%	94.6%
Cc1ccc(Sc2cncc3sc(C(N)=O)cc23)cc1	91.6% and 90.7%	90.6%	95.7%	102%	89.3%	100%	68.8%	69.4%
CC(=O)OCC(=O)[C@@]1(O)CC[C@H]2[C@@H]3CCC4=CC(=O)CC[C@]4(C)[C@H]3C(=O)C[C@@]21C [Cortisone acetate (Cortone)]	110% and 108%	118%	118%	109%	112%	112%	117%	109%
O=C1C(c2[nH]c3ccccc3c2O)=Nc2ccccc21 [Indigo]	105% and 106%	94.6%	100%	108%	93%	99.8%	90%	106%
CNCC[C@H](Oc1cccc2ccccc12)c1cccs1 [Duloxetine HCl (Cymbalta)]	45.7% and 60.1%	54.7%	55%	61.4%	55.9%	70.9%	46.2%	53.5%
CO/N=C(\C(=O)N[C@@H]1C(=O)N2C(C(=O)O)=CCS[C@H]12)c1csc(N)n1 [Ceftizoxime]	99.2% and 101%	110%	96.1%	98.9%	104%	103%	111%	98.5%
CC(=O)OC1CC2CCC1(C)C2(C)C (configuration not stated) [Bornyl acetate]	109% and 107%	114%	107%	107%	98.8%	104%	110%	107%
CN(C)C/C=C/C(=O)Nc1ccc(C(=O)Nc2cccc(Nc3ncc(Cl)c(-c4c[nH]c5ccccc45)n3)c2)cc1	12.4% and 22.2%	16.8%	0.73%	1.23%	0.23%	0.21%	0.37%	0.63%
CCCCCCCCCCCC(=O)O [Lauric Acid]	91.8% and 82.9%	85.7%	89.8%	101%	92.6%	92.1%	94.9%	96.1%
CN(C)c1ccc2c(c1)Sc1cc(N(C)C)ccc1N2 [TRx0237 (LMTX) mesylate]	35.5% and 35.7%	20.9%	20.4%	18.9%	5.72%	2.96%	6.33%	10.7%
